The values below come from PubChem BioAssay (NCI).

Compounds without any hit were thinned out: in the full panel of roughly 83,000, 20% have a hit.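 Activity criterion: percent growth below 10, measured after cells in 96-well plates were exposed to a single compound concentration for 48 hours.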 A number with no mark means an inactive call. Activity calls are given as the source filed them.

For the first assay, the system named is ACHN renal. The experiment in a line: NCI-60 one-dose screen, 48 h (100 = growth as untreated, 0 = no growth, -100 = all killed). Particulars: 10 µM unless noted.
As to `CC(=O)Nc1nc(C(=O)N2N=C(C)/C(=C/c3cccs3)C2=O)cs1`, the growth is 113%.
For the compound `CN1C(=O)[C@H]2c3c1cccc3[C@@]13NC(=O)O[C@H]1[C@H](CCC3(C)C)C2(C)C`, the growth is 94.2%.
For the compound `CC(=O)C1CCC(C)=CC1=O` (stereo not drawn), the growth is 98.4%.
Turning to `COc1cccc(-n2cc(-c3nc(Cl)c4ccccc4n3)nn2)c1`, the growth is 112%.
On to `Nc1c(C(=O)Nc2cccc(Cl)c2Cl)sc2nc3c(cc12)C(=O)CCC3`, for which the growth is 98.1%.
As to `COc1cc(/C=C2\CCCC3=C2NC(C)=NC3c2cc(OC)c(OC)c(OC)c2)cc(OC)c1OC` (stereo not drawn), the growth was 12.5%.
Regarding `O=c1[nH]c(-c2cn(-c3ccc(Cl)cc3)nn2)nc2ccccc12`, the growth is 42.5%.
`CC/C(=C(\c1ccc(O)cc1)c1ccc(OCCN(C)CCN(C)C(=O)CCC(=O)c2c(C)[nH]c(/C=C3\N=C(c4ccc[nH]4)C=C3OC)c2C)cc1)c1ccccc1`: the growth was 95.5%.
`Cc1cc(Nc2nc(-c3ccncc3)nc3ccccc23)n[nH]1`: the growth is 40.2%.
For the compound `COc1cc(C2C=C(C)N=C3SC=CN32)cc(OC)c1OC` (stereo not drawn), the growth was 115%.
On to `COC1=CC(c2ccc[nH]2)=N/C1=C\c1[nH]c(C)c(C(=O)CCC(=O)Oc2ccc3c(c2)CCC2C3CC[C@]3(C)[C@@H](O)CC[C@@H]23)c1C` (stereo partly drawn), for which the growth was -55.3% (active).
`Cc1ccc(Cn2c(-c3nonc3N)nc3ccccc32)cc1`: the growth is 92.3%.
On to `O=C(Nc1ccccc1)OCC1OCOC(COC(=O)Nc2ccccc2)C1OC(=O)Nc1ccccc1` (stereo not drawn), for which the growth is 48.4%.
The same measure, in the same setting: with `CC1=CNNc2c3ncnc-3ncn21` the figure was 99.8%; with `CCN(CC)c1cc(/C=C/c2ccc(OC)c(OC)c2)nc2cc(F)c(F)cc12`, -50.9% (active); with `CCCCCCCCCCCCOB(OCCCCCCCCCCCC)OCCCCCCCCCCCC`, 109%.
`c1ccn2nnnc2c1`: the growth is 111%.
As for `Nc1c(C(=O)Nc2c(Cl)cccc2Cl)sc2nc3c(cc12)CCCCC3`, the growth is 58.5%.
With `COc1ccc(-n2c(C)cc(-c3ccccc3)c2C)cc1`, the growth was 62.5%.
Still for that read-out and setting: for `COc1cc2c(cc1OC)C1(C)N(CC2)C(=O)OC1(C)C` (stereo not drawn) the value was 107%; for `COc1ccc(/C=C/c2nc(N3CCOCC3)c3nc(Cl)c(Cl)cc3n2)cc1OC`, 100%; for `Cc1cccc(NC(=O)c2sc3nc4c(cc3c2N)CCCC4)c1`, 48.9%.
`O=C(/C=C/c1ccccc1)n1c(-c2ccc(Cl)cc2)nc2ccccc21`: the growth is -49.9% (active).
`COc1cc(Cn2c(-c3nonc3N)nc3ccccc32)ccc1C`: the growth is 41.2%.
The same measure, in the same setting: with `Clc1ccc(-c2nc(-c3ccco3)cn3ccnc23)cc1` the figure was 8.59% (active); with `Oc1ccc(N=Cc2ccccc2)cc1`, 57.3%.
For `CCCCCc1c(C)[nH]c(/C=c2\[nH]/c(=C3/C=c4ccccc4=N3)cc2OC)c1C`, the growth is -78.3% (active).
Take `COc1cc2nc(Cl)nc(NCCO)c2cc1OC`: the growth was 98.3%.
Still for that read-out and setting: with `CCC1CCc2nc3sc(C(=O)Nc4ccccc4C)c(N)c3cc2C1` (stereo not drawn) the figure was 47.4%; with `Cc1cc(Nc2nc(C(=O)Nc3ccccc3)nc3ccccc23)n[nH]1`, 39.9%; with `c1ccc2nc(-c3ccc4ccccc4n3)ccc2c1`, 96.4%.
Still for that read-out and setting: with `Clc1nc2ccccc2nc1CI` the figure was 92.1%; with `Cc1cccc(NC(=O)c2sc3nc4c(cc3c2N)CCC4)c1C`, 48.4%; with `Clc1cccc(Cl)c1Cn1c(-c2cncs2)nc2ccccc21`, 86.8%.
As for `Clc1ccc(/C=C/c2nc(N3CCOCC3)c3nc(Cl)c(Cl)cc3n2)cc1`, the growth is 51.5%.
For the compound `Cc1cc(Nc2nc(-c3ccc(F)cc3)nc3ccccc23)n[nH]1`, the growth was 39.4%.
Still for that read-out and setting: with `COC(=O)[C@H]1[C@H](OC)[C@@H](OC(=O)/C=C/c2ccncc2)CC2CN3CCc4c([nH]c5cc(OC)ccc45)[C@@H]3C[C@@H]21` (stereo partly drawn) the figure was 63%; with `CN(C)c1ncc(-c2ccc(C(F)(F)F)cc2)c(NC2CCCCCC2)n1`, 16.5%; with `CC(=O)Nc1ccc(S(=O)(=O)N2C(=O)CCC2C(=O)Nc2ccccc2)cc1` (stereo not drawn), 30.4%.

Another assay deals with CAKI-1 renal. The assay is described as above. Particulars: 10 µM unless noted.
In the case of `CC(=O)Nc1nc(C(=O)N2N=C(C)/C(=C/c3cccs3)C2=O)cs1`, the growth was 98.6%.
As for `CN1C(=O)[C@H]2c3c1cccc3[C@@]13NC(=O)O[C@H]1[C@H](CCC3(C)C)C2(C)C`, the growth is 94.4%.
In the case of `CC(=O)C1CCC(C)=CC1=O` (stereo not drawn), the growth was 96.5%.
As to `COc1cccc(-n2cc(-c3nc(Cl)c4ccccc4n3)nn2)c1`, the growth is 99.1%.
In the case of `Nc1c(C(=O)Nc2cccc(Cl)c2Cl)sc2nc3c(cc12)C(=O)CCC3`, the growth is 79%.
With `COc1cc(/C=C2\CCCC3=C2NC(C)=NC3c2cc(OC)c(OC)c(OC)c2)cc(OC)c1OC` (stereo not drawn), the growth is 11.4%.
Consider `O=c1[nH]c(-c2cn(-c3ccc(Cl)cc3)nn2)nc2ccccc12`, for which the growth is 84.2%.
Same read-out and setting: with `CC/C(=C(\c1ccc(O)cc1)c1ccc(OCCN(C)CCN(C)C(=O)CCC(=O)c2c(C)[nH]c(/C=C3\N=C(c4ccc[nH]4)C=C3OC)c2C)cc1)c1ccccc1` the figure was 71.4%.
As for `Cc1cc(Nc2nc(-c3ccncc3)nc3ccccc23)n[nH]1`, the growth is -6.19% (active).
In the case of `COc1cc(C2C=C(C)N=C3SC=CN32)cc(OC)c1OC` (stereo not drawn), the growth is 96.9%.
As to `COC1=CC(c2ccc[nH]2)=N/C1=C\c1[nH]c(C)c(C(=O)CCC(=O)Oc2ccc3c(c2)CCC2C3CC[C@]3(C)[C@@H](O)CC[C@@H]23)c1C` (stereo partly drawn), the growth is -39.3% (active).
The same measure, in the same setting: for `Cc1ccc(Cn2c(-c3nonc3N)nc3ccccc32)cc1` the value was 69.7%; for `O=C(Nc1ccccc1)OCC1OCOC(COC(=O)Nc2ccccc2)C1OC(=O)Nc1ccccc1` (stereo not drawn), 91.7%.
On the same count and under the same terms, with `CC1=CNNc2c3ncnc-3ncn21` the figure was 102%; with `CCN(CC)c1cc(/C=C/c2ccc(OC)c(OC)c2)nc2cc(F)c(F)cc12`, 46.8%; with `CCCCCCCCCCCCOB(OCCCCCCCCCCCC)OCCCCCCCCCCCC`, 104%.
With `c1ccn2nnnc2c1`, the growth was 97.9%.
On the same count and under the same terms, with `Nc1c(C(=O)Nc2c(Cl)cccc2Cl)sc2nc3c(cc12)CCCCC3` the figure was 69.4%; with `COc1ccc(-n2c(C)cc(-c3ccccc3)c2C)cc1`, 29.3%.
Turning to `COc1cc2c(cc1OC)C1(C)N(CC2)C(=O)OC1(C)C` (stereo not drawn), the growth is 102%.
Consider `COc1ccc(/C=C/c2nc(N3CCOCC3)c3nc(Cl)c(Cl)cc3n2)cc1OC`, for which the growth is 93.7%.
With `Cc1cccc(NC(=O)c2sc3nc4c(cc3c2N)CCCC4)c1`, the growth was 40.8%.
As for `O=C(/C=C/c1ccccc1)n1c(-c2ccc(Cl)cc2)nc2ccccc21`, the growth was -39.4% (active).
Consider `COc1cc(Cn2c(-c3nonc3N)nc3ccccc32)ccc1C`, for which the growth is 46%.
On to `Clc1ccc(-c2nc(-c3ccco3)cn3ccnc23)cc1`, for which the growth was 50.2%.
On to `Oc1ccc(N=Cc2ccccc2)cc1`, for which the growth was 105%.
Take `CCCCCc1c(C)[nH]c(/C=c2\[nH]/c(=C3/C=c4ccccc4=N3)cc2OC)c1C`: the growth was -38.7% (active).
Consider `COc1cc2nc(Cl)nc(NCCO)c2cc1OC`, for which the growth was 111%.
Take `CCC1CCc2nc3sc(C(=O)Nc4ccccc4C)c(N)c3cc2C1` (stereo not drawn): the growth was 29.4%.
Regarding `Cc1cc(Nc2nc(C(=O)Nc3ccccc3)nc3ccccc23)n[nH]1`, the growth was 24%.
As to `c1ccc2nc(-c3ccc4ccccc4n3)ccc2c1`, the growth is 83.2%.
Consider `Clc1nc2ccccc2nc1CI`, for which the growth was 97.8%.
For `Cc1cccc(NC(=O)c2sc3nc4c(cc3c2N)CCC4)c1C`, the growth was 30.5%.
Same read-out and setting: for `Clc1cccc(Cl)c1Cn1c(-c2cncs2)nc2ccccc21` the value was 66.5%; for `Clc1ccc(/C=C/c2nc(N3CCOCC3)c3nc(Cl)c(Cl)cc3n2)cc1`, 109%.
On the same count and under the same terms, for `Cc1cc(Nc2nc(-c3ccc(F)cc3)nc3ccccc23)n[nH]1` the value was -7.57% (active).
Turning to `COC(=O)[C@H]1[C@H](OC)[C@@H](OC(=O)/C=C/c2ccncc2)CC2CN3CCc4c([nH]c5cc(OC)ccc45)[C@@H]3C[C@@H]21` (stereo partly drawn), the growth was 53.3%.
For `CN(C)c1ncc(-c2ccc(C(F)(F)F)cc2)c(NC2CCCCCC2)n1`, the growth is 85.5%.
On to `CC(=O)Nc1ccc(S(=O)(=O)N2C(=O)CCC2C(=O)Nc2ccccc2)cc1` (stereo not drawn), for which the growth is 9.53% (active).
